HepG2 tox = kills HepG2 cells in TGF-b inhibitor counter-screen; HepG2 CAGA-GFP viability, ATP luminescence, 18 h; AID 588856; 410,000 tested, 0.76% active; Potency, µM (series often up to 46.1 µM), for the others: top-dose activity change, negative = cytotoxicity, usual class: cytotoxic; note: potency is the fitted concentration of half-maximal effect
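CellTiter-Glo luminescence gave cytotoxicity after 18 hours at 37 degrees C. The cells were HepG2 CAGA-GFP in 1% FBS DMEM, stimulated with 500 pg/mL TGF-beta after compound addition. %Activity was normalised to no-cell wells (complete cell-killing) and DMSO (no toxicity), and curves were fitted and classified.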
CtBP-E1A blk = blocks the CtBP interaction with E1A | AlphaScreen GST-E1A/His-CtBP binding, 1536-well; stronger effect = lower value | activity change, % (test concentration not listed) | 340,000 tested, 0.49% active; in the data active = activity change below about -65%; inconclusive = mostly about -30% to -63%; note: % is set by controls: 0 for no effect and ±100 for the full control effect
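Homogeneous bead-based format: GST-tagged E1A captured on glutathione donor beads, His-tagged CtBP on nickel acceptor beads; compounds precede bead addition by 2 h at 37 °C.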
ATXN2 expr inh = inhibitors of ATXN2 expression; HEK-293 ATXN2-luciferase reporter, luminescence, 24 h; Potency, µM (highest dose often 57 µM), for the others: at the highest dose activity change, negative = inhibition, most hits filed as inhibitors; 360,000 tested, 0.72% active; note: potency is the fitted concentration of half-maximal effect; % is set by controls: 0 for no effect and ±100 for the full control effect; nearly all actives have a fitted effect of over 55% in size
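qHTS (up to 57 uM final) was run with 24 h compound exposure of reporter cells at 37 °C. Each well was multiplexed: SteadyGlo luminescence measured ATXN2-luciferase expression after a fluorogenic Gly-Phe-AFC viability readout (25 uM final).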
ATXN viability = cell viability loss in ATXN counter-screen; S2 cells (HEK-293 line with an ATXN2-luciferase reporter) viability, CellTiter-Fluor protease fluorescence, 24 h; AID 651635; 400,000 tested, 0.49% active; Potency, µM (doses to about 56.7 µM), actives largely listed as cytotoxic; note: potency is the fitted concentration of half-maximal effect; nearly all actives have a fitted effect of over 40% in size
TGFb inhibitor = inhibitors of TGF-b signaling; HepG2 CAGA-GFP TGF-b/SMAD3 reporter, GFP fluorescence, 18 h; TGF-beta stimulated, 500 pg/mL final; 410,000 tested, 1.2% active; Potency, µM (top dose mostly 46.1 µM), for the others: at the highest dose activity, negative = inhibition, usual class: inhibitors; AID 588855; note: potency is the fitted concentration of half-maximal effect; % is set by controls: 0 for no effect and ±100 for the full control effect; nearly all actives have a fitted effect of over 65% in size
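Inhibition was scored as loss of TGF-beta-induced (500 pg/mL final, 18 hours, 37 degrees C) GFP in HEPG2 cells carrying a CAGA-GFP reporter, in DMEM with 1% FBS. Well GFP was summed per cell; Activity was normalised to unstimulated and stimulated DMSO wells, then concentration-response fitting.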
Six1-Eya2 blk = Six1/Eya2 interaction inhibition; AlphaScreen GST-Six1/His-Eya2 binding, biochemical; stronger effect = lower value; Q15475+O00167; activity change, % (concentration not given with the values); 360,000 tested, 0.56% active; in the data active = activity change below about -65%; inconclusive = mostly about -30% to -63%; note: % is set by controls: 0 for no effect and ±100 for the full control effect
Target sequence (O00167 whole entry, looked up): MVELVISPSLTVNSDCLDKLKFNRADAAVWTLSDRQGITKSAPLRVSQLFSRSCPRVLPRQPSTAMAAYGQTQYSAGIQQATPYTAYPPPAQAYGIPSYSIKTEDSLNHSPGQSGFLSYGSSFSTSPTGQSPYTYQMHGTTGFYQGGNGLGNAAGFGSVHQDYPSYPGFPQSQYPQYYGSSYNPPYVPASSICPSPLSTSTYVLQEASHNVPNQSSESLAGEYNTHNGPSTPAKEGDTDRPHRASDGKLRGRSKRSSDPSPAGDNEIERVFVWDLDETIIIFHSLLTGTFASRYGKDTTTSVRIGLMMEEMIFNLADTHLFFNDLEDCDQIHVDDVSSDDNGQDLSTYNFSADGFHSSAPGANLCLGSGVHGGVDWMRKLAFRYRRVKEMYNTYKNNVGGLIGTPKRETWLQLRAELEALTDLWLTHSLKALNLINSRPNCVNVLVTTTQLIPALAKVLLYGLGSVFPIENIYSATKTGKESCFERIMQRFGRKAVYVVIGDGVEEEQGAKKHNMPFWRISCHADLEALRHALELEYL
Target sequence (Q15475 whole entry, looked up): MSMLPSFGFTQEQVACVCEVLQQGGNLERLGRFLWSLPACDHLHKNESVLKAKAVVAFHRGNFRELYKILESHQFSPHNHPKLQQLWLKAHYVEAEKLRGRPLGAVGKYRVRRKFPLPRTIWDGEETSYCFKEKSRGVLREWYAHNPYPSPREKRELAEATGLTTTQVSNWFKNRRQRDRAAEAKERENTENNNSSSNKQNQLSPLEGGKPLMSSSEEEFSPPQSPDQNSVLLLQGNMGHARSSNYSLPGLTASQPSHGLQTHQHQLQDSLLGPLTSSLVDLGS
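Compounds are tested against tagged Six1 and Eya2 proteins bridged by glutathione donor and nickel acceptor beads; after a one-hour incubation at 37 °C without light, AlphaScreen emission is recorded.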
SK-N-SH 3D tox = kills SK-N-SH neuroblastoma spheroids in orthogonal 3D test; shares compounds with ATXN2 expr inh; SK-N-SH 3D spheroid viability, PI/Hoechst imaging, 72 h; Potency, µM (series often up to 30.7 µM), usual class: inhibitors; 65 tested, 70% active; AID 1347135
SJ-GBM2 3D tox = SJ-GBM2 spheroid viability loss, orthogonal 3D screen. 65 tested, 80% active. Potency, µM (series often up to 30.7 µM), most hits filed as inhibitors. SJ-GBM2 3D spheroid viability, PI/Hoechst imaging, 72 h. shares compounds with ATXN2 expr inh. AID 1347136
Daoy spheroid = Daoy 3D spheroid viability loss. shares compounds with ATXN2 expr inh. 65 tested, 50% active. Potency, µM (doses to about 30.7 µM), actives largely listed as inhibitors. Daoy 3D spheroid viability, PI/Hoechst imaging, 72 h. AID 1347137
TC32 3D caspase = activates caspase in TC32 3D spheroids | AID 1347138 | shares compounds with ATXN2 expr inh | Potency, µM (series often up to 30.7 µM), actives largely listed as inhibitors | TC32 3D spheroids, caspase-3/7 fluorescence imaging, 24 h | 65 tested, 30% active
TC32 3D tox = reduced viability of TC32 3D spheroids, orthogonal test; shares compounds with ATXN2 expr inh; TC32 3D spheroid viability, PI/Hoechst imaging, 72 h; Potency, µM (top dose mostly 30.7 µM), most hits filed as inhibitors; 65 tested, 60% active; AID 1347139
MG63 3D tox = kills MG-63 (6-TG R) spheroids in orthogonal 3D test; 65 tested, 50% active; shares compounds with ATXN2 expr inh; MG-63 (6-TG R) 3D spheroid viability, PI/Hoechst imaging, 72 h; AID 1347140; Potency, µM (highest dose often 30.7 µM), hits mostly inhibitors
RD 3D tox = RD 3D spheroid viability loss. shares compounds with ATXN2 expr inh. RD rhabdomyosarcoma 3D spheroid viability, PI/Hoechst imaging, 72 h. Potency, µM (top dose mostly 30.7 µM), most hits filed as inhibitors. 65 tested, 50% active. AID 1347141
The depositor's hits bear a star; i = inactive; ? = inconclusive; . = no result shown; [ ] = dose if it differs, or a comment. A selection follows. Unless noted, calls come from the whole dose curve; as a rule, active = well fitted curve in the direction sought with a large enough effect; inconclusive = small, poorly fitted or top-dose-only effect, or another doubt; inactive = no such curve, though single readings can be large; an effect the other way counts as inactive or inconclusive.

SMILES	HepG2 tox	CtBP-E1A blk	ATXN2 expr inh	ATXN viability	TGFb inhibitor	Six1-Eya2 blk	others
Cc1c(C(=O)NCc2nccs2)cnn1-c1ncc2c(n1)-c1ccccc1CC2	.	.	.	i	.	.
CCCCC[C@@H]1CCCCC[C@@H](O)C[C@H](O)[C@H](O)/C=C/C(=O)O1	.	1	6%	i	.	0
COc1cccc(NP(=O)(Oc2ccccc2Cl)Oc2ccccc2Cl)c1	-55%	-3	?	?	?	4
CN(C)CCc1c[nH]c2ccccc12	.	.	27%[222 µM]	i	.	.
COC(=O)C(C)Oc1ccc(Cc2ncc(C(F)(F)F)cc2Cl)cc1 (stereo unspecified)	-3%	.	.	?	17%	15
c1cc2c(cc1[C@H]1OC[C@H]3[C@H]1CO[C@H]3c1ccc3c(c1)OCO3)OCO2	.	.	4%	.	.	.
CCOc1ccc(C(=O)N2CCC(c3noc(-c4ccc(S(=O)(=O)N5CCCC5)cc4)n3)CC2)cc1	-8%	.	.	.	?	.
Cn1c(=O)oc2cc(S(=O)(=O)N3CCCC(C(=O)NCc4ccccc4Cl)C3)ccc21 (stereo unspecified)	4%	.	13%	i	-3%	.
CCCCCCOc1ccc(CN2CCN(C)CC2)cc1	-47%	-8	?	i	39%	-4
COc1cccc(NC(=O)C(Cc2ccccc2)NS(=O)(=O)c2ccc3c(c2)oc(=O)n3C)c1 (stereo unspecified)	-46%	.	-6%	i	?	.
FC(F)(F)c1ccc2c(c1)N(CCCN1CCN(CCCl)CC1)c1ccccc1S2	-76%	-15	?	?	?	-19
O=C(C1CCCCC1)N1Cc2ccccc2-n2nncc2C1	-11%	-7	10%	i	2%	6
CCC1(c2cnc[nH]2)Cc2ccccc2C1	.	.	1%	i	.	.
O=C1C(I)=CC(=C(c2cc(I)c(O)c(I)c2)c2ccccc2C(=O)O)C=C1I	.	.	9%	?	.	.
C[C@H]1[C@@H](O)[C@@H](C)/C=C\C=CCC\C=C/C=C\C=C/C=C[C@@H](O[C@H]2O[C@@H](C)[C@@H](O)[C@@H](N)[C@@H]2O)C[C@@H]2O[C@@](O)(C[C@@H](O)[C@H]2C(=O)O)C[C@@H](O)[C@@H](O)CC[C@@H](O)C[C@@H](O)C[C@@H](O)CC(=O)O[C@H]1C	.	.	.	i	.	.
CNC(C)CC1CCCCC1 (stereo unspecified)	.	.	.	i	.	.
Cc1ccc(NC(=O)N2CCN(c3cc(-c4noc(C)n4)ccc3C)CC2)c(F)c1	-24%	.	-8%	i	?	.
CC(=O)O[C@@]12CO[C@H]1C[C@H](O)[C@@]1(C)C(=O)[C@H](O)C3=C(C)[C@@H](O)C[C@@](O)([C@@H](OC(=O)c4ccccc4)[C@@H]21)C3(C)C	.	.	-7%	.	.	.
CCCCn1c(N)c(N(CCOC)C(=O)CCCn2c(=O)oc3ccccc32)c(=O)[nH]c1=O	-18%	11	-10%	i	-8%	-8
S=c1[nH]nc(Cn2c(-c3ccccn3)nc3ccccc32)n1-c1ccc2c(c1)OCCO2	-13%	0	14%	i	8%	2
CN(C)C(=O)Oc1ccc(C(=O)c2ccccc2)cc1	-20%	-6	42%	i	-13%	0
CC(Cc1ccccc1)NCCC(=O)NC(C)Cc1ccccc1 (stereo unspecified)	-38%	.	.	i	-25%	9
O=c1[nH]c(=O)n(-c2cccc(Cl)c2)c(O)c1/C=N/c1ccccn1	9%	2	-2%	i	9%	-5
NC1(c2ccccc2)CCCCC1	.	.	?	i	.	.
C[C@]12CC[C@@H]3c4ccc(OC(=O)N(CCCl)CCCl)cc4CC[C@H]3[C@@H]1CC[C@@H]2OP(=O)(O)O	.	.	13%	?	.	.
COc1cc(C=O)ccc1OC(=O)Nc1ccccc1	-176%	-2	26%	i	0%	1
CC(=O)NC(Cc1ccc(N(CCCl)CCCl)cc1)C(=O)O (stereo unspecified)	-36%	4	?	i	1%	10
O=c1[nH]c2ccc(Cl)cc2c(N[C@@H]2CN3CCC2CC3)c1-c1nc2ccccc2[nH]1	.	.	0.068µM*	.	.	.	SK-N-SH 3D tox=0.13µM*;SJ-GBM2 3D tox=0.091µM*;Daoy spheroid=0.72µM*;TC32 3D caspase=18µM*;TC32 3D tox=13µM*;MG63 3D tox=6.4µM*;RD 3D tox=?
CN1CCN=C(c2ccccc2)c2cc(Cl)ccc21	.	.	.	i	.	.
CCN(CC)C(=O)N[C@H]1C=C2c3cccc4[nH]cc(c34)C[C@@H]2N(C)C1	.	.	.	i	.	.

From PubChem BioAssay
